Assay results from PubChem BioAssay (NCATS).
Results filed as inconclusive are left out. Active and inactive are the calls of the source. Calls come from the whole dose curve; as a rule, active = well fitted curve in the direction sought with a large enough effect; inconclusive = small, poorly fitted or top-dose-only effect, or another doubt; inactive = no such curve, though single readings can be large; an effect the other way counts as inactive or inconclusive. Numbered stars: 1 amine (or outer) side, 2 acyl side, 3 side chain; on linkers, the order of the positions; unused ones are H or OH. Square brackets hold non-standard residues; d marks the D form. Peptide text beside a SMILES is read from it. X1 = CCCCCCCCCC(=O)[C@H](C(=O)[*:2])[C@@H]1CNC(=O)[C@@H](N[*:1])CS1

Experiments:
[1] = SW1088 Cancer Cell Toxicity qHTS against the NCATS CANVASS Library (AID 1347350); note: nearly all actives have a fitted effect of over 75% in size; note: potency is the fitted concentration of half-maximal effect
Method in brief: (§1)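 Viability was assessed by adding CellTiter-Glo reagent to treated cultures and reading luminescence after 15min at room temperature. Treatment lasted 72 h at 37 degrees C/5% CO2, using an 11-point series on 1000 cells/well.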

[2] = U-118MG Cancer Cell Toxicity qHTS against the NCATS CANVASS Library (AID 1347351); note: potency is the fitted concentration of half-maximal effect
Method in brief: as §1

[3] = A2780 Cisplatin Sensitive Ovarian Cancer Cell Toxicity qHTS against the NCATS CANVASS Library (AID 1347353); note: nearly all actives have a fitted effect of over 60% in size; note: potency is the fitted concentration of half-maximal effect
Method in brief: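 Cisplatin-sensitive A2780 ovarian cells (750/well) received compound in 11 concentrations, and were incubated 72 h at 37 °C. ATP content was measured by ATPLite luminescence; bortezomib served as control.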

[4] = UWB1.289-WTBRCA1 Cancer Cell Toxicity qHTS against the NCATS CANVASS Library (AID 1347354); note: potency is the fitted concentration of half-maximal effect
Method in brief: (§2)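 Toxicity was measured as CellTiter-Glo luminescence after 72 h exposure to an 11-point compound series. Compound was added to 1000 cells/well 4 h after seeding.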

[5] = HEK-293 Cancer Cell Toxicity qHTS against the NCATS CANVASS Library (AID 1347355); note: nearly all actives have a fitted effect of over 65% in size; note: potency is the fitted concentration of half-maximal effect
Method in brief: as §2

[6] = system: NAD(P)H diaphorase (Clostridium kluyveri); assay: Diaphorse counterscreen qHTS: Assay Interference Panel against the NCATS CANVASS Library (AID 1347362)
Method in brief: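 Counterscreen for coupling-enzyme interference: resorufin fluorescence from resazurin/NADH turnover, read after 5 min at room temperature. Compounds were tested over an 11-point series after 15 min dark preincubation with diaphorase in PBS-Tween.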

[7] = SDT Cancer Cell Toxicity qHTS against the NCATS CANVASS Library (AID 1347365); note: nearly all actives have a fitted effect of over 60% in size; note: potency is the fitted concentration of half-maximal effect
Method in brief: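 Cytotoxicity taken from CellTiterGlo ATP luminescence after 72 hr at 37C, 5% CO2. Canine glioma line SDT, 500 cells/well, treated at 11 concentrations; bortezomib dose series as control.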

[8] = G06 Cancer Cell Toxicity qHTS against the NCATS CANVASS Library (AID 1347368); note: nearly all actives have a fitted effect of over 60% in size; note: potency is the fitted concentration of half-maximal effect
Method in brief: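 Viability measured by CellTiterGlo ATP luminescence after 72 hr at 37C, 5% CO2. Canine G06 glioma cells plated at 500/well. Compounds tested as 11-point qHTS titrations.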

[9] = target: Nuclear receptor subfamily 1 group I member 3 (Homo sapiens) (UniProt Q14994); assay: qHTS for Constitutive Androstane Receptor (CAR) Antagonist screened against the NCATS CANVASS Library (AID 1347372); note: potency is the fitted concentration of half-maximal effect
Nuclear receptor subfamily 1 group I member 3 (Homo sapiens), sequence (Q14994 whole entry, looked up): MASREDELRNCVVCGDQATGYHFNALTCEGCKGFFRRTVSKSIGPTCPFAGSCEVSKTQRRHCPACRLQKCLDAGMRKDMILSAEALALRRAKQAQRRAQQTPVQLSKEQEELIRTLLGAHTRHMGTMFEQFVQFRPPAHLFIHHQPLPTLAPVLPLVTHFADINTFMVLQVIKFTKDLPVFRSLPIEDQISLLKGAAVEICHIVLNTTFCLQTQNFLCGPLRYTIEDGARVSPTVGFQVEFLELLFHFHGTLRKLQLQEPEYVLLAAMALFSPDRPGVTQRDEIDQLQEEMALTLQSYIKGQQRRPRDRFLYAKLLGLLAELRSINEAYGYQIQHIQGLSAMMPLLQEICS
Method in brief: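 Antagonist mode: compound added alongside 50 nM CITCO to HepG2-hCAR-CYP2B6 reporter cells, 24hr at 37C. Viability by CellTiter-Fluor fluorescence, then CAR-driven luciferase by ONE-Glo luminescence.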

[10] = qHTS for Hypoxia signaling pathway (HIF-1) antagonists against the NCATS CANVASS Library (AID 1347374); note: nearly all actives have a fitted effect of over 60% in size; note: potency is the fitted concentration of half-maximal effect
Method in brief: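 Antagonism scored as loss of CoCl2-driven (60 uM stock added) HRE beta-lactamase signal, read by CCF4 FRET at 460/530 nm. Compounds were tested in an 11-point series on ME-180 reporter cells for 17 hrs at 37C, with parallel CellTiter-Glo cytotoxicity.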

[11] = qHTS for Hypoxia signaling pathway (HIF-1) agonists against the NCATS CANVASS Library (AID 1347375); note: potency is the fitted concentration of half-maximal effect
Method in brief: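 Beta-lactamase reporter under HRE control in ME-180 cells; compounds (11-point qHTS series) added after 5 hrs plating, then 17 hrs at 37C. FRET substrate read after 2 hr; same-well CellTiter-Glo luminescence gave viability and normalization.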

[12] = qHTS for H2AX Agonists against the NCATS CANVASS Library (AID 1347378);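 note: phospho-H2AX S139 level in CHO-K1 lysates by TR-FRET emission ratio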; note: potency is the fitted concentration of half-maximal effect
Method in brief: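 Following overnight seeding, CHO-K1 cells are incubated with a concentration series of compound for 3 hr at 37C (final DMSO 0.76%). Cells are then lysed, detection antibodies added, and emission ratio 665/620 nm recorded after 24 hr at room temperature.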

[13] = qHTS for Activators of p53 Stress Response Pathway screened against the NCATS CANVASS Library (AID 1347388)
Method in brief: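 Beta-lactamase reporter driven by p53 response elements in HCT-116 cells, read as the 460 nm/530 nm emission ratio after CCF4 loading, following 16 h of exposure to an 11-point series. Cell viability was measured in the same wells by CellTiter-Glo luminescence.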

[14] = qHTS assay for small molecule disruptors of mitochondrial membrane potential screened against the NCATS CANVASS Library (AID 1347389); note: nearly all actives have a fitted effect of over 60% in size; note: potency is the fitted concentration of half-maximal effect
Method in brief: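 Mitochondrial membrane potential in HepG2: 1 h compound treatment (11-point concentration series), 30 min m-MPI dye at 37C, then dual fluorescence of J-aggregates (ex 540/em 590) and monomers (ex 490/em 535); lower red/green ratio indicates depolarization.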

[15] = Secretion counterscreen for inhibitors of the SERCaMP assay screened against the NCATS CANVASS Library (AID 1347390);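 note: light from luciferase secreted into medium read as a measure of general secretion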; note: potency is the fitted concentration of half-maximal effect
Method in brief: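 Counterscreen identifying compounds that disrupt secretion, using SH-SY5Y cells with a constitutively secreted Gaussia luciferase reporter. A 20 h compound exposure (top 77 uM) precedes luminescent detection with coelenterazine.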

[16] = qHTS for activators of Nrf2/ARE signaling pathway screened against the NCATS CANVASS Library (AID 1347391); note: nearly all actives have a fitted effect of over 60% in size; note: potency is the fitted concentration of half-maximal effect
Method in brief: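 Eleven-point qHTS, 16 h treatment of HepG2 cells carrying an ARE-driven beta-lactamase reporter; CCF4 ratio read (405 nm excitation, 460 and 530 nm emission), with CellTiter-Glo ATP luminescence for viability.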

[17] = qHTS for inhibitors of ER calcium dysfunction: SERCaMP assay screened against the NCATS CANVASS Library (AID 1347393); note: nearly all actives have a fitted effect of over 40% in size; note: potency is the fitted concentration of half-maximal effect
Method in brief: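 Thapsigargin-induced ER calcium depletion drives GLuc-SERCaMP secretion from SH-SY5Y cells; compounds given 16 h beforehand were scored by lowered coelenterazine luminescence after 4 h challenge.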

[18] = Redox Reaction Profiling qHTS: Assay Interference Panel against the NCATS CANVASS Library (AID 1347401); note: potency is the fitted concentration of half-maximal effect
Method in brief: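 Redox-cycling liability assessed as DTT-driven conversion of resazurin (5 uM, with 200 uM DTT, HEPES pH 7.3) to fluorescent resorufin. Fluorescence at 525/598 nm measured initially and after 15 min dark incubation.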

[19] = COV-362 Cancer Cell Toxicity qHTS against the NCATS CANVASS Library (AID 1347352); note: potency is the fitted concentration of half-maximal effect
Method in brief: as §2

[20] = qHTS for inhibitors of Wild type Zika virus screened against the NCATS CANVASS Library (AID 1347396);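 note: ATP luminescence of surviving cells so rescue from viral cell killing; series mostly up to about 46 µM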
Method in brief: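 Using ATP-based luminescence (CellTiter Glo), this screen scores rescue of Vero 766 cells from wild-type Zika killing at 72 h post-infection. Compounds are tested in a concentration series.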

Measured: Potency

CC1=CC2=C[C@H](C)C[C@@]23OC(=C(C)C3=O)CC(C)(C)/C=C/C1=O
inactive: [6] | [9] | [13] | [17] | [18]
active: [1] 5.95 µM | [2] 0.749 µM | [3] 0.209 µM | [4] 11.8 µM | [5] 0.526 µM | [7] 0.662 µM | [8] 0.833 µM | [10] 0.265 µM | [11] 5.29 µM | [12] 1.72 µM | [14] 5.24 µM | [15] 1.93 µM | [16] 0.0741 µM

C=C(C)CC[C@H](Cc1c(O)cc(O)c2c1O[C@H](c1ccc(O)cc1O)CC2=O)C(=C)C
active: [1] 21.1 µM | [14] 18.6 µM | [17] 30.5 µM
not listed: [3] | [10] | [15] | [16]
inactive: all other assays above

C=CC(C)(C)C(=O)[C@@H](C)[C@@H]1CC[C@](C)(C=C)O1
not listed: [3] | [18]
inactive: all other assays above

CCCCCCC[C@@H](C/C=C/CCC(=O)NCCc1c[nH]c2ccccc12)OC
active: [17] 34.3 µM
not listed: [1] | [5] | [7] | [14] | [20]
inactive: all other assays above

CN1C(=O)[C@]23SS[C@@]1(C)C(=O)N2[C@H]1Nc2ccccc2[C@]1(c1c[nH]c2ccccc12)[C@@H]3O
inactive: [11] | [17]
active: [1] 0.237 µM | [19] 0.941 µM | [3] 0.132 µM | [5] 0.743 µM | [7] 0.743 µM | [8] 0.296 µM | [9] 10.5 µM | [10] 0.941 µM | [12] 21.7 µM | [15] 1.72 µM | [16] 1.86 µM | [18] 24.1 µM

CC(=O)[C@@H]1[C@@H](O)C[C@H]2[C@]3(C)CC[C@H]4C(C)(C)CCC[C@]4(CO)[C@H]3C[C@H]3OC(=O)[C@@H]1[C@@]32C
active: [17] 38.4 µM
not listed: [5]
inactive: all other assays above

C=C1C(=O)O[C@H]2C[C@H](C)[C@@H]3CC(=O)C(C)=C3[C@H](O)[C@H]12
inactive: [1] | [6] | [13] | [20] | [18]
active: [2] 18.8 µM | [3] 2.96 µM | [5] 7.43 µM | [7] 16.6 µM | [8] 7.43 µM | [10] 7.47 µM | [12] 17.2 µM | [15] 34.3 µM | [17] 1.72 µM

COc1ccc(/C=C2\COc3cc(O)ccc3C2=O)cc1
inactive: [19] | [4] | [6] | [8] | [9] | [11] | [12] | [15] | [18]
active: [3] 14.8 µM | [14] 20.9 µM | [16] 8.31 µM

CC12C[C@]3(O)O[C@@H](O1)[C@]1(COC(=O)c4ccccc4)[C@@H]3CC21OC1OC(CO)C(O)C(O)C1O (some centres not stated)
not listed: [8] | [15] | [17]
inactive: all other assays above

CC1(C)CC[C@]2(C(=O)O)CC[C@]3(C)C(=CC[C@@H]4[C@@]5(C)C[C@@H](O)[C@H](O)C(C)(C)[C@@H]5CC[C@]43C)[C@@H]2C1
active: [1] 14.9 µM
inactive: [19] | [7] | [8] | [9] | [14] | [15] | [16] | [18]

CN1CC[C@]2(c3cccc4c3N[C@@H]3N(C)CC[C@]43[C@@]34CCN(C)[C@@H]3Nc3ccccc34)c3ccccc3N[C@H]12
active: [2] 7.49 µM | [19] 13.3 µM | [3] 14.8 µM | [5] 7.43 µM | [7] 2.96 µM | [8] 3.72 µM | [9] 26.3 µM | [10] 14.9 µM
not listed: [1] | [4] | [15]
inactive: all other assays above

CC(C)(Br)[C@@H](Cl)C[C@H](Br)[C@](C)(Cl)/C=C/Br
active: [2] 18.8 µM | [3] 2.35 µM | [7] 18.7 µM | [8] 13.2 µM | [14] 16.6 µM | [17] 21.6 µM | [18] 30.4 µM
not listed: [1] | [5] | [10] | [16] | [19]
inactive: all other assays above

CCCCCCCCCC(=O)[C@@H]1C(=O)N[C@@H](CC(C)C)C(=O)N[C@H](C)C(=O)N2CCC[C@H]2C(=O)N[C@@H](C(C)C)C(=O)N[C@H]2CS[C@H]1CNC2=O (cyclo(L[dA]PV[X1]))
not listed: [1] | [6] | [7] | [8] | [16] | [17] | [20]
inactive: all other assays above
